Out of some 2,100 compounds screened, about 480 (23%) were called active. About 5% were inconclusive and are not listed.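 How the source made its calls: active means fitted curve reaches 40% activation at or below the top valid concentration, in every replicate test; inconclusive means replicate tests disagree on the call; inactive means the rest, including activity in the opposite direction.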 A selection follows. Results with a measured potency or affinity are listed apart.
assay: activators raising PGC1a acetylation in cells, dose response, cell-based, cherry-picked samples, set 6 (AID 720513); settings: U2OS PGC1a acetylation AlphaLISA, overnight, 0 = neutral, -100 = inhibitor control; series mostly up to 19.5 µM;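 further: cells made to overexpress flag tagged PGC1a plus GCN5 acetyltransferase by viral infection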

outcome, inactive:
O=C(CC1CC1)N[C@@H]1CC[C@@H](CCNS(=O)(=O)c2ccc(Cl)cc2)O[C@@H]1CO, Cc1cccn2c(=O)c3cc(C(=O)NCc4ccco4)c(=N)n(CCc4ccccc4)c3nc12, O=C(NCc1ccco1)c1ccc(Cn2c(=O)c3ccccc3n(Cc3ccc(Cl)cc3)c2=O)cc1, COc1ccc(S(=O)(=O)NCCC(=O)NCc2ccc(F)cc2)cc1, COc1cccc(C(=O)NCCS(=O)(=O)N2CCN(C(=O)c3ccco3)CC2)c1, Cc1ccc(S(=O)(=O)N2CCCC(C(=O)NCCC3=CCCCC3)C2)cc1 (stereo not drawn), COc1ccc(CCNC(=O)c2ccc(Cl)cc2)cc1, COc1ccc(CCNc2ccc(C(CC(N)=O)NC(=O)c3cc(C)cc(C)c3)cc2[N+](=O)[O-])cc1 (stereo not drawn), CN(C[C@H]1N[C@@H](CO)[C@@H]1c1ccc(C2=CCCC2)cc1)C(=O)c1cccc(F)c1, Cc1ccsc1C(=O)Nc1cc(Cl)ccc1-n1cncn1, S=c1nc[nH]c2c1cnn2Cc1ccccc1, CCCC[C@@]1(C2CCCC2)Cc2cc(OCC(=O)O)c(Cl)c(Cl)c2C1=O, COC(=O)c1nn(-c2ccccc2)ccc1=O, CC(=O)N1/C(=C/c2ccc(N(C)C)cc2)C(=O)c2ccccc21, CC1CCCCC1NC(=O)C1CCN(C(=O)NC2CCCCC2)CC1 (stereo not drawn), O=C1Nc2ccccc2N=C(c2ccccc2)C1N(Cc1ccc(F)cc1)C(=O)c1cccnc1 (stereo not drawn), COc1ccc(NC(=O)/C(Cl)=C(/Cl)S(=O)(=O)Cc2ccccc2)cn1, O=C(NCc1ccc2c(c1)OCO2)c1nc(S(=O)(=O)Cc2ccccc2)ncc1Cl, N#CCSc1nnc(COc2ccc3ccccc3c2)o1, O=S(=O)(Nc1cccc(CCc2ccccn2)c1)c1ccc2ccccc2c1, C=C[C@H]1CN2CCC1C[C@H]2[C@H](O)c1ccnc2ccc(OC)cc12 (stereo partly drawn), CN1/C(=C\C(=O)c2oc3ccccc3c2N)C(C)(C)c2ccccc21, COC(C[C@H]1O[C@@H]1[C@H](O)[C@H](C)OCc1ccccc1)OC, Cc1nc(Nc2ccc(S(N)(=O)=O)cc2)sc1C(=O)Nc1ccccc1, COc1ccc2[nH]c(C(=O)O)c(NC(=O)c3ccccc3[N+](=O)[O-])c2c1, C[C@@H]1CN([C@H](C)CO)C(=O)CCCn2cc(nn2)CO[C@@H]1CN(C)C(=O)NC1CCCC1, CC(=O)Nc1nc(C)c(Oc2ccc(Cl)cc2)c(=O)[nH]1, CSc1nc2nccc(/C=C\c3ccccc3)n2n1, COc1ccc(C(=O)OCC(=O)NCc2ccc3c(c2)OCO3)cc1[N+](=O)[O-], COC(=O)C(=Cc1ccc(OCc2ccc([N+](=O)[O-])cc2)c(OC)c1)C(=O)OC, CCCn1c(SC(C)C(=O)NCC2CCCO2)nc2cc(Cl)ccc2c1=O (stereo not drawn), O=C(CSc1nc(O)cc(=O)n1-c1ccccc1)N1CCCCC1, C[C@@H]1CN([C@H](C)CO)S(=O)(=O)c2ccc(C3=CCCCC3)cc2O[C@H]1CN(C)Cc1ccccc1, Oc1ccc(C2CNCCc3c2cc(O)c(O)c3Cl)cc1 (stereo not drawn), COC(=O)C1CCN(Cc2nnc(-c3ccccc3)o2)CC1, Cc1nc2ccccc2c(=O)n1NC(=O)c1ccc(Cl)c([N+](=O)[O-])c1, Cc1ccc2nc(SCC(=O)Nc3ccc(F)cc3)nc(=O)n2c1, CC(C(=O)OCn1nnc2ccccc2c1=O)N1C(=O)c2ccccc2C1=O (stereo not drawn), O=C1C=CC2(C=C1)O[C@H](Cc1ccccc1)[C@@H](Cc1ccccc1)O2, CCOC(=O)C(CC)(CC)C(=O)/C=C/c1ccc(Br)cc1, CCOc1ccccc1CNC(=O)c1cc2oc3ccccc3c2n1C, Cc1cccc(NC(=O)CNC(=O)Cn2ncc(Cl)c(Cl)c2=O)c1C, CSCCC(NC(=O)c1ccc(Cl)cc1)C(=O)OCC(=O)Nc1cc(Cl)ccc1C (stereo not drawn), CCOC(=O)c1cn(-c2ccccc2)nc1-c1cccnc1, COc1ccc2c([N+](=O)[O-])c(N3CCCC3)[nH]c2c1, COCCCNC1CS(=O)(=O)CC1O (stereo not drawn), COc1ccc(N(C)S(=O)(=O)c2cccc(C(=O)Nc3ccc(-n4cnnn4)cc3)c2)cc1, O=C(c1ccc2ccccc2c1)N1CCCC1, COc1ccc(CCNC(=O)COC(=O)c2ccco2)cc1OC, COc1ccc(CCNC(=O)C(=O)NCC2CCCO2)cc1OC (stereo not drawn), CCC(C)NCCOCCOc1ccc(C)cc1OC (stereo not drawn), CCOC(=O)c1c(C)nc2sc3c(=O)n(-c4ccc(OC)cc4)cnc3c2c1-c1ccc(OC)cc1, C[C@H]1CN([C@@H](C)CO)C(=O)c2cc(C#Cc3ccccc3)cnc2O[C@H]1CN(C)C(=O)c1ccccn1, CC1CN(C2CCN(C(=O)c3cccc(Cl)c3)CC2)CC(C)O1 (stereo not drawn), CCOC(=O)C1(CC2CCCCO2)CCN(C(=O)Nc2ccc(SC)cc2)CC1 (stereo not drawn), O=C1c2ccccc2C(=O)N1c1ccc(Cc2ccncc2)cc1, Cc1ccc(CCC(=O)Nc2ccc(Cl)cc2)o1, Cc1ccc(NC(=O)CC2=NC(=O)C(CC(=O)Nc3ccccc3F)S2)cc1 (stereo not drawn), O=C(O)C1CCCN1S(=O)(=O)c1ccc(Br)s1 (stereo not drawn) (tested in a mixture with another compound), COCCNC(=O)CCc1c(C)nc2c(c(C)nn2-c2ccc(C)c(C)c2)c1C, C[C@H](CO)N1C[C@H](C)[C@@H](CN(C)Cc2cccnc2)Oc2cc(C3=CCCC3)ccc2S1(=O)=O, Cc1cc(C)n(C(=O)c2ccc([N+](=O)[O-])cc2N)n1, Cc1ccc(-c2cc(C(=O)N3CCOCC3)c3ccccc3n2)o1, COc1ccc(S(=O)(=O)Nc2ccccc2C)cc1C(=O)N1CCOCC1, O=C(N=Nc1c(O)[nH]c2ccccc12)c1cc(-c2cccs2)[nH]n1, COc1ccccc1NC(=O)/C=C1\SCC(=O)N1C, Oc1c(Cl)cc(CN2CCOCC2)c2cccnc12, COc1ccc2c3c([nH]c2c1)[C@H](CO)N(C(=O)c1ccncc1)CC31CN(C(=O)c2ccncc2)C1, Cc1nc(SCC(=O)NC2CCCC2)[nH]c(=O)c1C, Cc1ccc(Cl)c(Cn2cnc3c(cnn3C(C)(C)C)c2=O)c1F, C[C@H](CO)N1C[C@H](C)[C@@H](CN(C)C(=O)CCN2CCCCC2)Oc2ncc(C#Cc3ccccn3)cc2C1=O, Cn1nnnc1Sc1ncnc2scc(-c3cc4ccccc4o3)c12, Cc1ccc(N2C(=O)N(CC(=O)Nc3ccc(C)cc3[N+](=O)[O-])C(=O)C2C)cc1 (stereo not drawn), O=C(CC(CC(=O)c1ccc(Br)cc1)c1cccnc1)c1ccc(Br)cc1, Cc1ccc(NC(=O)c2ccc(NCC3CCCO3)c([N+](=O)[O-])c2)cc1Cl (stereo not drawn), CC(C)(C)c1ccc(OCC(=O)NNC(=O)Nc2ccccc2)cc1, CCc1ccc(NC(=O)Nc2ccncc2)cc1, CC(C)(C)NC(=O)C(=O)NNC(=O)c1cccc([N+](=O)[O-])c1, N#CC1=C(N)Oc2n[nH]c(-c3ccccc3)c2C1c1ccncc1 (stereo not drawn), CN(CC(=O)NCC1CCCO1)S(=O)(=O)c1cc(Cl)ccc1Cl (stereo not drawn), Cc1noc(C)c1CSc1nnc(-c2cccnc2)n1C1CCCCC1C (stereo not drawn), C/C=C/c1ccc2c(c1)O[C@H](CN(C)C(=O)C1CC1)[C@H](C)CN([C@@H](C)CO)S2(=O)=O, CN(Cc1cnc2nc(N)nc(N)c2n1)c1ccc(C(=O)N[C@@H](CCC(=O)O)C(=O)O)cc1, Cc1ccc(S(=O)(=O)C(C#N)c2nc3ccccc3nc2N2CCCC2)cc1 (stereo not drawn), CCn1nnc(NC(=O)c2ccc(C(C)(C)C)cc2)n1, O=C(NCc1ccc2c(c1)OCO2)c1ccc(NC(=O)C2CCCO2)cc1 (stereo not drawn), CC(C)(C)OC(=O)N1CCCC(C(=O)Nc2cccc(C(=O)NCc3ccccc3)c2)C1 (stereo not drawn), O=C1NC(Nc2nccs2)(C(F)(F)F)C(=O)N1CCc1ccccc1 (stereo not drawn), CC(C)CC(NC(=O)c1ccc(Cl)cc1)C(=O)OCC(=O)c1ccc2c(c1)NC(=O)CO2 (stereo not drawn), C[C@H]1CN([C@@H](C)CO)C(=O)CCCn2nncc2CO[C@@H]1CN(C)C(=O)Nc1ccc2c(c1)OCO2, C[C@H]1CN([C@@H](C)CO)C(=O)c2cccc(NC(=O)c3ccncc3)c2O[C@H]1CN(C)C(=O)Nc1ccc2c(c1)OCO2, Cc1cc(C(=O)Nc2cccc3c2O[C@H](CN(C)C(=O)Nc2ccc4c(c2)OCO4)[C@@H](C)CN([C@H](C)CO)C3=O)n(C)n1, C[C@H]1CN([C@@H](C)CO)C(=O)Cc2cc(NS(=O)(=O)c3ccc(F)cc3)ccc2O[C@@H]1CN(C)C(=O)Nc1ccc2c(c1)OCO2, OCCN(Cc1ccccc1)CC1CCCCC1, O=C(Nc1ccccc1F)N1CCCCN2[C@@H](CO)[C@@H](c3ccc(C#Cc4ccccc4)cc3)[C@@H]2C1, COc1ccc(NC(=O)C2(C)Cc3c(-c4cccc(NC(C)=O)c4)ccnc3O2)cn1 (stereo not drawn), CC(=O)Nc1cccc(-c2ccnc3c2CC(C)(C(=O)Nc2ccc(C(C)C)cc2)O3)c1 (stereo not drawn), C[C@@H]1CCCCO[C@@H](CN(C)CC2CC2)[C@@H](C)CN([C@H](C)CO)C(=O)c2cc(NC(=O)C3CCCCC3)ccc2O1

— PubChem BioAssay AID720513 (Broad Institute, 2013)
